Data from the supplement of paper PMC11732987, “Enantioselective OTUD7B fragment discovery through chemoproteomics screening and high-throughput optimisation” (Communications Chemistry, 2025).

Legend:
Test in all cases: log2 ratio of Biotin-Ahx-Ub-VS probe labelling (fragment/DMSO); higher = less target engagement (more negative = stronger competition), active = hit call of the paper (q ≤ 0.05, log2 ratio ≤ -1)
Conditions in all cases: compound concentration: 200 uM; treatment time: 3 h
[1] = molecular target: USP34 (UniProt Q70CQ2)
Chain of USP34 (Q70CQ2 whole entry, the tested form may be a part): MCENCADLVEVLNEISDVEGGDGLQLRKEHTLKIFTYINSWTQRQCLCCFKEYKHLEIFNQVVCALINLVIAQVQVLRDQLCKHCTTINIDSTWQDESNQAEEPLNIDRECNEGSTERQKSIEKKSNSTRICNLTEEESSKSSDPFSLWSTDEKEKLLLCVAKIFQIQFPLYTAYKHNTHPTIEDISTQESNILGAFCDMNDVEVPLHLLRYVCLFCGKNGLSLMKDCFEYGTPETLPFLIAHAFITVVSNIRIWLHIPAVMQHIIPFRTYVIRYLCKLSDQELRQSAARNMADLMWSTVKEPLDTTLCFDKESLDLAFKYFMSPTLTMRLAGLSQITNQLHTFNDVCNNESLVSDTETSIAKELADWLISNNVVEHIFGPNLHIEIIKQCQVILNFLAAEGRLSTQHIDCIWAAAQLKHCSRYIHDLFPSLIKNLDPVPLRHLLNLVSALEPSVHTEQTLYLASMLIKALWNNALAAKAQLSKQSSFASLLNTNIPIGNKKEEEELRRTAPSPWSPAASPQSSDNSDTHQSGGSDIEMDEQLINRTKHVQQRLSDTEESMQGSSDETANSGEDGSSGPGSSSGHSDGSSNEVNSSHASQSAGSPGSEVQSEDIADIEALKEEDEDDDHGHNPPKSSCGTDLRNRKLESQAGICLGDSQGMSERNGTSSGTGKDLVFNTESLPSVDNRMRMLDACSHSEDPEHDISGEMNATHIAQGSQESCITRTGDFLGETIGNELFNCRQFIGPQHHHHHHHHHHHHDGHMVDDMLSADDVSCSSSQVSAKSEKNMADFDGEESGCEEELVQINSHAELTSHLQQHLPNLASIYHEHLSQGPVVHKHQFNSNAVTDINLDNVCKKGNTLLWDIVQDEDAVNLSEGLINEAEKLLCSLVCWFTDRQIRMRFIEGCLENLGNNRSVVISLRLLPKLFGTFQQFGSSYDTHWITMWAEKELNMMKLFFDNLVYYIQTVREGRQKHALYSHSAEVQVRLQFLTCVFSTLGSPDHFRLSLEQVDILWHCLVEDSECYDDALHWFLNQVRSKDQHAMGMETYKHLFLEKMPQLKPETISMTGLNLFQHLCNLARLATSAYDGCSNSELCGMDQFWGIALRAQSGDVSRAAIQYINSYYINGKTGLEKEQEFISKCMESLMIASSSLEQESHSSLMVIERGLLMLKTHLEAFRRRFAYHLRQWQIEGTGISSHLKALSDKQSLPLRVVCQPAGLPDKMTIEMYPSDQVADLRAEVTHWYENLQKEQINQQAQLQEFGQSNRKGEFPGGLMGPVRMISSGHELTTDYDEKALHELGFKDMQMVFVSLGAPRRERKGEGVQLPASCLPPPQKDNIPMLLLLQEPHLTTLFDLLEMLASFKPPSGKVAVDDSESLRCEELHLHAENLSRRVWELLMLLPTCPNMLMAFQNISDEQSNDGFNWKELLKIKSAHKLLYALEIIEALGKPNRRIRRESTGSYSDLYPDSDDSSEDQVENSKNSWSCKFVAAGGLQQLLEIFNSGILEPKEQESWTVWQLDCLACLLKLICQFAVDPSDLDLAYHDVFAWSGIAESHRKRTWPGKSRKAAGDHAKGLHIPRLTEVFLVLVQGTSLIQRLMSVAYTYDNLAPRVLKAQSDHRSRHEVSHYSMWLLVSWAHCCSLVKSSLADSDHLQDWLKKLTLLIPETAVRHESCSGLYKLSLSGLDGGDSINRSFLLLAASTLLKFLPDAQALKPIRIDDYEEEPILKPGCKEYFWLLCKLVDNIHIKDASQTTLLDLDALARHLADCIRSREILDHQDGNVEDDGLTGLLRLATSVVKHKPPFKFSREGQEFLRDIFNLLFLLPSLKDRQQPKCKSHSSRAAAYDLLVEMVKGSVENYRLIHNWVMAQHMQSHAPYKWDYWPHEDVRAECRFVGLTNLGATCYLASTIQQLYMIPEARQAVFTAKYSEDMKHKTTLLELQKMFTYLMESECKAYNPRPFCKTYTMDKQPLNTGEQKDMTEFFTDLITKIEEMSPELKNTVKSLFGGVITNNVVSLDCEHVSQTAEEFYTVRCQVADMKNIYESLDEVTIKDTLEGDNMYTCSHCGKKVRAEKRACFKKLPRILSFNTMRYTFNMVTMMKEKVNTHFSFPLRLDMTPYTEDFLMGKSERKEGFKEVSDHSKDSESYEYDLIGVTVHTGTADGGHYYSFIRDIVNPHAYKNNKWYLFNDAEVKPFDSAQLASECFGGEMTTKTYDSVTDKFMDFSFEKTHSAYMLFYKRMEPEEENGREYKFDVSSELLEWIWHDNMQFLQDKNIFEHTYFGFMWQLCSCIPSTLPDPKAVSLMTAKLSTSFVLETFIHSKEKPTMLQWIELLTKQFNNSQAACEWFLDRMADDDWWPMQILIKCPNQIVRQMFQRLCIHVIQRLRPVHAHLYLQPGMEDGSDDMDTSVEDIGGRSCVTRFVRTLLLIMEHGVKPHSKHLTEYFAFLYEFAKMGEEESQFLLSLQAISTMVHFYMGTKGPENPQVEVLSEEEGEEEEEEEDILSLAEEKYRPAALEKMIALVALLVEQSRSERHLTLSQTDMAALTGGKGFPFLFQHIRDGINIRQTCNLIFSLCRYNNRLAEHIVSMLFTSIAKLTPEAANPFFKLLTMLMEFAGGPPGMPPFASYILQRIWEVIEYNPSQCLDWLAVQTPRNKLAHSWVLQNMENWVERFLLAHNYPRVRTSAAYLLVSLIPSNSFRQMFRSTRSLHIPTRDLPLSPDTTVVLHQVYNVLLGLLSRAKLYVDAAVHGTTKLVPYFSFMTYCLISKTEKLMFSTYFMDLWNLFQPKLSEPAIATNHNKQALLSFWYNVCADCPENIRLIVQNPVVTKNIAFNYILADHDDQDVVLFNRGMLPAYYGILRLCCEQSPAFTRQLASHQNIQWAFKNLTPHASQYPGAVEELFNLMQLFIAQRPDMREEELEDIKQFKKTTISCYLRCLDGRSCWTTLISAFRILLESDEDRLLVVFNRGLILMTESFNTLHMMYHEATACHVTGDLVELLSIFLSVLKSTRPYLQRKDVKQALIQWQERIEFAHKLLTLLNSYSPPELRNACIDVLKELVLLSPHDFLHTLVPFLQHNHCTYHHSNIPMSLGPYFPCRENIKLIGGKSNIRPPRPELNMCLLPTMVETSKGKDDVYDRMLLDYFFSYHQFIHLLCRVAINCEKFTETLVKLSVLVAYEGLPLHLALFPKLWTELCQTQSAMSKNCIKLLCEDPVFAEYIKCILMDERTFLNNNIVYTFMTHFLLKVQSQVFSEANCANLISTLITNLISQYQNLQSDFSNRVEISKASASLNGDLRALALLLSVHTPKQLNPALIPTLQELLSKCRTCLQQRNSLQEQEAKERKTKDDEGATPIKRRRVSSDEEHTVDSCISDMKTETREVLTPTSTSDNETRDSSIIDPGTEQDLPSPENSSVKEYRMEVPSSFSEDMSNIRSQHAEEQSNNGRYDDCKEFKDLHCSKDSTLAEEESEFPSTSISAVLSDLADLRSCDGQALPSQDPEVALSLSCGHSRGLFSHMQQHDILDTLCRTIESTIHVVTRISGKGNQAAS
Method in brief: (§1)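 Labelled DUBs from HEK293T lysate were NeutrAvidin-enriched, digested with LysC and trypsin, and run by diaPASEF LC-MS/MS. Before that, each 495 µg sample in Tris/CHAPS/IGEPAL buffer with protease inhibitors was treated in triplicate with fragment at 200 µM or vehicle for 3 h, then with Biotin-Ahx-Ub-VS at 0.5 µM final for 1 h. Values are average log2 ratios of fragment over vehicle by unpaired t-test, based on global-median-normalised Spectronaut label-free quantities from proteins with ≥2 unique peptides.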

[2] = molecular target: T1, USP36 (UniProt Q9P275)
T1 sequence (whole entry): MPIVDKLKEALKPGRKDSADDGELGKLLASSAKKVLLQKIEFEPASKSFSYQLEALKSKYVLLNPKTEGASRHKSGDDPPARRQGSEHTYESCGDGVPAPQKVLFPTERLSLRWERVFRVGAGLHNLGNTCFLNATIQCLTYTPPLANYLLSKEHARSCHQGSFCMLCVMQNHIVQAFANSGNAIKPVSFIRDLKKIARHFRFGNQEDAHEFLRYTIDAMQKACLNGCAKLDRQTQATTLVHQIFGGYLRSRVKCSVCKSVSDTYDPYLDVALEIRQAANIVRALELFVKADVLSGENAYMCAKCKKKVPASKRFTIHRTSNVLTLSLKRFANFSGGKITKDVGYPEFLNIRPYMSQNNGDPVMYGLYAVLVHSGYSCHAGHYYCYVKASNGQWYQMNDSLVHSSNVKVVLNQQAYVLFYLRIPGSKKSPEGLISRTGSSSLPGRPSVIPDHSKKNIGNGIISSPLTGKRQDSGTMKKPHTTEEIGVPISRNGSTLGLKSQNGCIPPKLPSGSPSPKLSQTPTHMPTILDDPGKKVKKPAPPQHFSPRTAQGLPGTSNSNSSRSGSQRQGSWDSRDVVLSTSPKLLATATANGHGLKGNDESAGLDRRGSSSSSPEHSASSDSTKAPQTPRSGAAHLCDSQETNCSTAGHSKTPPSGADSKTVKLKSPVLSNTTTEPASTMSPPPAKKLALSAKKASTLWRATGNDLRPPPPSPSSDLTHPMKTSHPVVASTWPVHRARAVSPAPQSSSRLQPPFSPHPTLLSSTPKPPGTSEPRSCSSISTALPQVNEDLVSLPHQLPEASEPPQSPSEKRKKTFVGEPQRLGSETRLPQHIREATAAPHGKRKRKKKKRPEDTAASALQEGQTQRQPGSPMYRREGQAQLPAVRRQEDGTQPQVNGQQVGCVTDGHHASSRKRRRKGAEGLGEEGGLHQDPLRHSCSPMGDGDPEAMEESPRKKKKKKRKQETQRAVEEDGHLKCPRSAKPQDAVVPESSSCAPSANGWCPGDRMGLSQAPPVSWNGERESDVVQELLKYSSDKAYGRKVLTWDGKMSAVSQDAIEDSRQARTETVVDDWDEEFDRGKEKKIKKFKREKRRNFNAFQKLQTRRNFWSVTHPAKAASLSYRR
Method in brief: as §1

[3] = molecular target: T2, USP38 (UniProt Q8NB14)
T2 sequence (whole entry): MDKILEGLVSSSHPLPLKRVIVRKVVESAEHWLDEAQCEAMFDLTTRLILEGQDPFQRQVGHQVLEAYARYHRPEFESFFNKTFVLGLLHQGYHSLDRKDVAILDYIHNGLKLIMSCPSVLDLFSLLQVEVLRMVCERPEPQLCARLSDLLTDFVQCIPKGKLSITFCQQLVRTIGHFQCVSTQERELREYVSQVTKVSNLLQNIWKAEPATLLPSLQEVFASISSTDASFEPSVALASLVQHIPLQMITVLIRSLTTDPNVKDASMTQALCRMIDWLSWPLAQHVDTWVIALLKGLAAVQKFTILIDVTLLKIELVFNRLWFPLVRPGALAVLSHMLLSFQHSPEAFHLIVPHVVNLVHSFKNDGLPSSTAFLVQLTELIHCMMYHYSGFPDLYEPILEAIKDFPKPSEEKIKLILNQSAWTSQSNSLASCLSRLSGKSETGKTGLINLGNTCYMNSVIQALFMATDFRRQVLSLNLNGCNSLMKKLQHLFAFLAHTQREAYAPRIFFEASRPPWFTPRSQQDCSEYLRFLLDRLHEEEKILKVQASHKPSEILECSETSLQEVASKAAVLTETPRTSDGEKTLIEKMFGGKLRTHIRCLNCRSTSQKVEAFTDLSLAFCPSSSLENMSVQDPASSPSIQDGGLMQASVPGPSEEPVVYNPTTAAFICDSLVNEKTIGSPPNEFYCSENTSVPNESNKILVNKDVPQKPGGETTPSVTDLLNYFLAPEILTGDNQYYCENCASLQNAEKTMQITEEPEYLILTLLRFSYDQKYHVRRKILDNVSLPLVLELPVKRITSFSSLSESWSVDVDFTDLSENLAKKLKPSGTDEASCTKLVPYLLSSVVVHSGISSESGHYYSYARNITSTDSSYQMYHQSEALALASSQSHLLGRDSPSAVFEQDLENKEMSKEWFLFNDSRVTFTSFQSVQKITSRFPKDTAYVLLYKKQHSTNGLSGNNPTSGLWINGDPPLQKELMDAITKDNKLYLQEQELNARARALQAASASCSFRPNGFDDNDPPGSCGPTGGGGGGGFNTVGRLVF
Method in brief: as §1

[4] = molecular target: T3, USP39 (UniProt Q53GS9)
T3 sequence (whole entry): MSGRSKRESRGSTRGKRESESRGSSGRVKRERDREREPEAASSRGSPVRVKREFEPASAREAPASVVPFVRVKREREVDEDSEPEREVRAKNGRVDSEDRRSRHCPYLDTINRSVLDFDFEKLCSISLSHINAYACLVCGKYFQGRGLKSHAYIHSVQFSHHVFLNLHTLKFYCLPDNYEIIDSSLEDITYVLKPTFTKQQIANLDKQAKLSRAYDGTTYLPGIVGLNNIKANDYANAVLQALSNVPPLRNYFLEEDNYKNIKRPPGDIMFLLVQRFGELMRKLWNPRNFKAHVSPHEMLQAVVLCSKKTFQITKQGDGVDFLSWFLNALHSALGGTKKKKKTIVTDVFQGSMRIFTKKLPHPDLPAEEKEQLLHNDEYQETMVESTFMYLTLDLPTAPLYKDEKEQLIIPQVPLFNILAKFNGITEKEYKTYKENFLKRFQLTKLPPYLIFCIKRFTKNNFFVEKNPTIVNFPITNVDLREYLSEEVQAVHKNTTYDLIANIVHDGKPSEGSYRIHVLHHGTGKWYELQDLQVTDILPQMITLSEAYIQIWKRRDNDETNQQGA
Method in brief: as §1

[5] = molecular target: T4, USP4 (UniProt Q13107)
T4 sequence (whole entry): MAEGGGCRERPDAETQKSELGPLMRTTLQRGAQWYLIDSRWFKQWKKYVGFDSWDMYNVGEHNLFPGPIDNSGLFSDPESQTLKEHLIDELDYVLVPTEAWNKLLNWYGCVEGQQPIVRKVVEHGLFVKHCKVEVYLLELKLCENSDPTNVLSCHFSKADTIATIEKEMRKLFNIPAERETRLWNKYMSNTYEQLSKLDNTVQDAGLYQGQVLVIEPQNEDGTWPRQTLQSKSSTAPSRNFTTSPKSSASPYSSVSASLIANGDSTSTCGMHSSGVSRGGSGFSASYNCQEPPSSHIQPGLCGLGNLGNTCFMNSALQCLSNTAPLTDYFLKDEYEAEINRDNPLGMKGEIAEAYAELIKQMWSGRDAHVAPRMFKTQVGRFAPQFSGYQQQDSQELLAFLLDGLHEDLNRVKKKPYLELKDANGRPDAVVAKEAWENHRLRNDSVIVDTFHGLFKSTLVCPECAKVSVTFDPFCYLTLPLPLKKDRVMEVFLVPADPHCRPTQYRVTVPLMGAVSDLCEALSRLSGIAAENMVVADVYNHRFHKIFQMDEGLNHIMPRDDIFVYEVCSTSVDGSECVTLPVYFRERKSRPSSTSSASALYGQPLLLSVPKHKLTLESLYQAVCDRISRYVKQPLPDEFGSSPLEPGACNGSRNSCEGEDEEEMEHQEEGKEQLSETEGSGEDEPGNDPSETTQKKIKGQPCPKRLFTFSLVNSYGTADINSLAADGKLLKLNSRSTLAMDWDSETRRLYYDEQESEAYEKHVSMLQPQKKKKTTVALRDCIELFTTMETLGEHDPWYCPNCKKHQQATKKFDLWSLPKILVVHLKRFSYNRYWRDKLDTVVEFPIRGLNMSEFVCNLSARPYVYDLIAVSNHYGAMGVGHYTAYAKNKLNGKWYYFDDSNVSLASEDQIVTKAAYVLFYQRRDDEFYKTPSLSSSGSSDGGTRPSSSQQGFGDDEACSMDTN
Method in brief: as §1

Measured: log2 ratio of Biotin-Ahx-Ub-VS probe labelling

O=C(CCl)Nc1ccc2c(c1)OC(F)(F)O2
inactive: [1] -0.119 | [2] 0.029 | [3] 0.122 | [4] 0.433 | [5] 0.0436
